In the library only some 2.9% were active in any assay of this set; here they are far more common.
ABCB6 inh MLPCN: blocks the human ABCB6 transporter | 0.19% of 360,000 active | fluorescence ratio to DMSO, % at 10 µM | K562-ABCB6 porphyrin accumulation, flow cytometry, 1 h; hits give low values;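 active = fluorescence ratio to DMSO below 75%, the collection mean minus 3 SD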;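 note: signal is porphyrin accumulated inside mitochondria; lower ratio means ABCB6 inhibition with less porphyrin fluorescence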
Target sequence (Q9NP58 whole entry, looked up): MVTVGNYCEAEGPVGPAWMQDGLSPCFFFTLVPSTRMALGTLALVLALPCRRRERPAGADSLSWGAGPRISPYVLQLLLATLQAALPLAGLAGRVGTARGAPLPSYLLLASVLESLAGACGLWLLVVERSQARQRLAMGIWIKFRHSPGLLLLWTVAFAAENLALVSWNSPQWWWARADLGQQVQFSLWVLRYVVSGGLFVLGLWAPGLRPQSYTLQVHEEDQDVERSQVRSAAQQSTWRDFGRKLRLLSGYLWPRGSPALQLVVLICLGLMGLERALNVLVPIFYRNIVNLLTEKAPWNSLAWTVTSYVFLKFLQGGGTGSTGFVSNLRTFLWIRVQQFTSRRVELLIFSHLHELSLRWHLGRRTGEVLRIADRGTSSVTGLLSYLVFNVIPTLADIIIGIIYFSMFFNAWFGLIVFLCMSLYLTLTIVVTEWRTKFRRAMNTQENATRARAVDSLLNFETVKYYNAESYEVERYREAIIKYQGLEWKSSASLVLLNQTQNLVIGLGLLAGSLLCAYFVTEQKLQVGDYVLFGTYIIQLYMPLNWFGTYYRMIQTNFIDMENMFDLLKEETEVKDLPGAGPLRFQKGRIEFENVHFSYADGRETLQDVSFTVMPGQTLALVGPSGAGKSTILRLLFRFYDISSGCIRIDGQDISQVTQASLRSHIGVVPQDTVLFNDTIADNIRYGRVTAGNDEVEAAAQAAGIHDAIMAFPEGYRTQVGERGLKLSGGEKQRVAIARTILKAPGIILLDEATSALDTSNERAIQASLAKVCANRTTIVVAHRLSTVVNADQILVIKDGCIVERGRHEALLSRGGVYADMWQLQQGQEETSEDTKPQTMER
MEKK3 PB1 HTS: raises or lowers MEK5 binding to the human MEKK3 PB1 domain; Q99759; bead-based flow cytometry, Alexa488-MEK5 binding to MEKK3; actives lie on both sides; 0 = blocked by unlabeled MEK5, 100 = vehicle; binding response (% of control), % at 10 µM; 1.4% of 290,000 active;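 active = binding response more than 3 SD above or below the average of its plate-row segment, actives on both sides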;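 note: Alexa488 bead fluorescence after subtracting the streptavidin-only scavenger bead signal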
MEKK2mut PB1 HTS: signal of MEK5 binding to mutant human MEKK2 PB1 domain. bead flow cytometry, Alexa488-MEK5 binding to MEKK2 mutant. percent response, % at 10 µM. 0.35% of 290,000 active. AID 1530; in the data active = percent response above about 24%, passing the limit was not always enough
MEKK2 WT-MEK5: raises or lowers MEK5 binding to wildtype human MEKK2 PB1 domain; 1.1% of 290,000 active; binding response (% of control), % at 10 µM; AID 1531; Q9Y2U5; bead flow cytometry, Alexa488-MEK5 binding to MEKK2 WT; actives lie on both sides; in the data active = binding response below about 67% or above about 130%
CRFBP-R2 block: CRF-BP/CRF-R2 complex antagonism. inhibition, % at 11.8 µM. HEK293 CRF-R2/CRF-BP, CRF-induced calcium fluorescence. 0.59% of 350,000 active;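 active = inhibition of the ligand-induced calcium signal above about 50% at the single tested concentration, limit read from the data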
CRFR2-BP ag: CRF-BP/CRF-R2 complex agonism; HEK293 CRF-R2/CRF-BP, calcium dye fluorescence (FLIPR); percent of saturating CRF peptide response; activation, % at 13.2 µM; 0.46% of 350,000 active; AID 588473;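 active = activation of at least 50%, plus an integration ratio under a set limit after plate pattern correction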
Of the large screens only hits and unclear results are named; the others gave an inactive call; [ ] = another dose, or the depositor's remark.

CCOC(=O)c1ccc(NC(=O)c2cccc3c2C(=O)N(CC2CCCO2)C3)cc1 (stereo not drawn)	CRFBP-R2 block 60, CRFR2-BP ag 82
CSc1ncc(C(=O)Nc2cccc(C)c2C)c(C)n1	none
C/C=C(\C)C(=O)OC1[C@H](OC(C)=O)C2(CO)C(CC1(C)C)C1=CCC3C4(C)CCC(O[C@@H]5O[C@H](C(=O)O)[C@@H](O[C@@H]6O[C@H](CO)[C@@H](O)[C@H](O)[C@H]6O)[C@H](O)[C@H]5O[C@H]5O[C@H](CO)[C@@H](O)[C@H](O)[C@H]5O)[C@](C)(CO)C4CCC3(C)[C@]1(C)C[C@H]2O (stereo partly drawn)	CRFR2-BP ag 159 (no result: MEKK3 PB1 HTS, MEKK2mut PB1 HTS, MEKK2 WT-MEK5)
CC1=C(C(=O)O)N2C(=O)C(NC(=O)c3ccn(C)n3)C2SC1 (stereo not drawn)	none
COC(=O)c1ccc(/C=C(\C#N)c2nc3ccccc3s2)cc1	none
CC(=O)Nc1ccc(NC(=O)C(C)OC(=O)/C=C/c2cnc3ccccc3n2)cc1 (stereo not drawn)	none
Cc1cccc(S(=O)(=O)Nc2ccc(-c3nc4ccc(C)cc4s3)cc2)c1	none
O=C(c1ccc(Cl)cc1Cl)N1CCOCC1	none (no result: MEKK3 PB1 HTS, MEKK2mut PB1 HTS, MEKK2 WT-MEK5)
O=C(COC(=O)C1CC(=O)N(Cc2ccco2)C1)c1ccc(OC(=O)c2ccco2)cc1 (stereo not drawn)	CRFBP-R2 block 82
COc1ccc(/C=C/c2nc(-c3ccccc3)cc(=O)[nH]2)cc1	CRFBP-R2 block 66
CCCc1nnc(SCC(=O)Nc2ccccc2Cl)n1CC1CCCO1 (stereo not drawn)	none
COc1ccc([N+](=O)[O-])cc1NC(=O)c1ccccc1SC	CRFBP-R2 block 100
COc1ccc(NC(=O)/C(C#N)=C\c2ccc(N3CCOCC3)o2)cc1	CRFR2-BP ag 223
COc1cccc(CNC(=O)Cn2c(=O)n(CCC(=O)N3CCCCC3)c(=O)c3sccc32)c1	none
N#C/C(=C/c1ccc(N2CCCCC2)o1)C(=O)Nc1ccc(Cl)cc1	CRFR2-BP ag 155
COC(=O)C1C(c2ccccc2)C(C(=O)OCc2ccco2)C1c1ccccc1 (stereo not drawn)	CRFBP-R2 block 59
COc1cc(OC)c(OC)cc1/C=C1/Cc2ccccc2C1=O	CRFR2-BP ag 51
O=C1C=CC(=O)N1c1ccccc1N1C(=O)C=CC1=O	CRFBP-R2 block 97 (no result: MEKK3 PB1 HTS, MEKK2mut PB1 HTS, MEKK2 WT-MEK5)
COc1ccccc1-n1c(SC(C)C(=O)NCC2CCCO2)nc2cc(Cl)ccc2c1=O (stereo not drawn)	none (no result: MEKK3 PB1 HTS, MEKK2mut PB1 HTS, MEKK2 WT-MEK5)
CCOc1ccc(C(C)NC(=S)NCc2ccc(Cl)cc2)cc1 (stereo not drawn)	CRFR2-BP ag 95
CCN1CC=C2C(C#N)=C(N)C(C#N)(C#N)C(CCc3ccccc3)C2C1 (stereo not drawn)	CRFR2-BP ag 57
O=C(Cn1ccc2ccccc2c1=O)NCC(=O)N1CCN(c2ccc(F)cc2)CC1	none
CCOC(=O)c1sc(-c2ccc(F)cc2)cc1NC(=O)Nc1ccccc1OC	CRFR2-BP ag 89.2
CCc1ccc(N2CC(C(=O)OCC(=O)Nc3ccc(C#N)cc3)CC2=O)cc1 (stereo not drawn)	none (no result: MEKK3 PB1 HTS, MEKK2mut PB1 HTS, MEKK2 WT-MEK5)
Cc1onc(-c2ccccc2Cl)c1C(=O)Nc1cccc(S(=O)(=O)NC2=NCCC2)c1	none (no result: MEKK3 PB1 HTS, MEKK2mut PB1 HTS, MEKK2 WT-MEK5)
CCN(CC)S(=O)(=O)c1cc(OC)c(C)cc1C	CRFBP-R2 block 69
Brc1ccc(CSc2nnc(Cc3c[nH]c4ccccc34)o2)cc1	CRFBP-R2 block 50 (no result: MEKK3 PB1 HTS, MEKK2mut PB1 HTS, MEKK2 WT-MEK5)
COc1ccc(NC(=O)CSCC(=O)Nc2ccc(C)c(S(=O)(=O)N3CCCCCC3)c2)cc1	none (no result: MEKK3 PB1 HTS, MEKK2mut PB1 HTS, MEKK2 WT-MEK5)
COc1ccc(C(C)(C)C)cc1NC(=O)COC(=O)C1=NNC(=O)CC1	none (no result: MEKK3 PB1 HTS, MEKK2mut PB1 HTS, MEKK2 WT-MEK5)
COc1ccc(C2=NN(C)C(=NCc3ccccc3)SC2)cc1	CRFBP-R2 block 62
CCc1ccccc1NC(=O)CN1CCN(C(=O)C2CCN(C(=O)/C=C/c3ccccc3)CC2)CC1	none (no result: MEKK3 PB1 HTS, MEKK2mut PB1 HTS, MEKK2 WT-MEK5)
CCCN(CC(=O)Nc1ccccc1OC)CC(=O)c1c(N)n(Cc2ccccc2)c(=O)n(C)c1=O	none (no result: MEKK3 PB1 HTS, MEKK2mut PB1 HTS, MEKK2 WT-MEK5)
COCCCNC(=O)CC1C[C@H](C(=O)N(C(C)C)C(C)C)[C@@]2(C)c3[nH]c4ccc(OC)cc4c3CCN2C1=O (stereo partly drawn)	none (no result: MEKK3 PB1 HTS, MEKK2mut PB1 HTS, MEKK2 WT-MEK5)
Cc1cccc(C(=O)Nc2ccc(C)c(OC(=O)c3cccc(C)c3)c2)c1	MEKK3 PB1 HTS 2.0[inhibitor], MEKK2 WT-MEK5 -2.0[inhibitor] (no result: ABCB6 inh MLPCN, CRFBP-R2 block, CRFR2-BP ag)
N#C/C(=C/c1ccc(N2CCOCC2)o1)c1nc2ccccc2[nH]1	CRFR2-BP ag 128
CC(C)c1nnc(N2C(=O)C(O)=C(C(=O)c3cccs3)C2c2ccccc2)s1 (stereo not drawn)	CRFR2-BP ag 196
COC(=O)c1ccc(NC(=O)CCn2c(=O)oc3ccccc32)cc1	none
O=C(CCn1nc(-c2ccccc2)ccc1=O)N1CCOCC1	CRFBP-R2 block 120 (no result: MEKK3 PB1 HTS, MEKK2mut PB1 HTS, MEKK2 WT-MEK5)
CC1(c2ccc(OC(F)F)cc2)NC(=O)N(CC(=O)Nc2cccc(F)c2)C1=O (stereo not drawn)	CRFR2-BP ag 136
Cc1csc(=Nc2ccccc2)n1Cc1ccco1	CRFBP-R2 block 53
CN(Cc1ccc(OC(F)F)cc1)C(=O)c1cccc(S(=O)(=O)N2CCN(c3ccccc3)CC2)c1	none (no result: MEKK3 PB1 HTS, MEKK2mut PB1 HTS, MEKK2 WT-MEK5)
COc1ccc(/C=C2\Sc3ccc(C(=O)NCCCN4CCCC4)cc3N(C)C2=O)cc1OC	MEKK2mut PB1 HTS 35, MEKK2 WT-MEK5 202
CN(CC(=O)N/N=C/c1ccc(F)cc1)S(=O)(=O)c1ccccc1	none (no result: MEKK3 PB1 HTS, MEKK2mut PB1 HTS, MEKK2 WT-MEK5)
CCOC(=O)c1sc2nc(CSc3ccccc3)nc(N3CCC(C(N)=O)CC3)c2c1C	none
CC(C)(C)c1nc2ccc(NS(=O)(=O)c3ccc(F)c(F)c3F)cc2[nH]1	none
COC(=O)[C@@]1(Cc2ccc(F)cc2)[C@H]2c3cc(C(=O)N4CCCC4)n(C)c3C[C@H]2CN1C(=O)c1ccccc1	none (no result: MEKK3 PB1 HTS, MEKK2mut PB1 HTS, MEKK2 WT-MEK5, CRFBP-R2 block, CRFR2-BP ag)
Cc1cc(C)cc(NCc2ccncc2)c1	none
O=S(=O)(NC(=S)NC1CCCCC1)c1ccc(Br)cc1	CRFBP-R2 block 56
COc1ccccc1C(=O)COC(=O)c1c(-c2ccccc2)noc1C	CRFBP-R2 block 50 (no result: MEKK3 PB1 HTS, MEKK2mut PB1 HTS, MEKK2 WT-MEK5)
CCc1noc(C)c1C(=O)OCC(=O)NCc1ccccc1OC	none (no result: MEKK3 PB1 HTS, MEKK2mut PB1 HTS, MEKK2 WT-MEK5)
Cc1cccc(C)c1NC(=S)N(CCN1CCCCCC1)Cc1ccco1	none

From PubChem
